Assay outcomes as filed in PubChem.
Compounds with a hit are over-represented: about 1.3% of the library has one in this group of screens.
CRFR2-BP ag = CRF-BP/CRF-R2 complex agonism; HEK293 CRF-R2/CRF-BP, calcium dye fluorescence (FLIPR); percent of saturating CRF peptide response; activation, % at 13.2 µM; 0.46% of 350,000 active;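 active = activation of at least 50%, plus an integration ratio under a set limit after plate pattern correction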
Keap1-Nrf2 PPI = disrupts human Keap1 binding to Nrf2 peptide | Keap1 Kelch-Nrf2 peptide fluorescence polarization, 1536-well | inhibition, % at 9.4 µM | 0.15% of 340,000 active | AID 504523; in the data active = inhibition above about 12%;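 note: human Keap1 Kelch domain with fluorescein labeled Nrf2 9mer peptide probe; higher means more block of Keap1 binding to Nrf2 peptide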
Target sequence (Q14145 whole entry, looked up, the tested form may be a part): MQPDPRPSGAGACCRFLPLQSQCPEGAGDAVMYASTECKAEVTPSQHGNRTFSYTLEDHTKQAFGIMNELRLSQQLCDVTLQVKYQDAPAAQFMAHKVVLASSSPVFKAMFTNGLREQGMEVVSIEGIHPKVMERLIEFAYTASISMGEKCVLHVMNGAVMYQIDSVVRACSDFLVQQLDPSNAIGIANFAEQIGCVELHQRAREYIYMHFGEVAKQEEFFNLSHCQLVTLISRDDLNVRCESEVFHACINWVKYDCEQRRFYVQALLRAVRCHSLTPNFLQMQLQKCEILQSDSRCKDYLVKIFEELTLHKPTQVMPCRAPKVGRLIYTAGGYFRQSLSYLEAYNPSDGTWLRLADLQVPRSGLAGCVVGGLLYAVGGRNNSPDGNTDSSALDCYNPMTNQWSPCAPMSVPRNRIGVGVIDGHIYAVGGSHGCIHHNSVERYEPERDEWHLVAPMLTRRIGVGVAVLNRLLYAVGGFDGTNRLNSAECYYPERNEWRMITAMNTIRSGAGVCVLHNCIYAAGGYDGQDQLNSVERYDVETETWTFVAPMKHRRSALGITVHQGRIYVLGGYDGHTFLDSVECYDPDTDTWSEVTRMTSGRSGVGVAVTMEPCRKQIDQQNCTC
LANA DNA inh = KSHV C-LANA DNA binding inhibition; MBP-C-LANA/FAM-LBS DNA binding, fluorescence polarization; inhibition, % at 9 µM; 0.078% of 340,000 active; AID 504423;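 active = highest replicate inhibition at or above 60% at 9 µM, even if other replicates fall short; inactive = all replicates below 60% inhibition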
Cardiac RTF inh = cardiac RTF calcium desensitization; 0.12% of 340,000 active; IANBD-labeled cardiac RTF, Ca2+ fluorescence; inhibition, % at 7.15 µM;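 active = inhibition above the mean inhibition of all tested compounds plus 3 SD, cut at about 17% in these data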;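 note: assay run at fixed EC70 calcium of 1.6 mM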
CRFBP-R2 block = antagonists of CRF-binding protein/CRF-R2 receptor complex; HEK293 CRF-R2/CRF-BP, CRF-induced calcium fluorescence; inhibition, % at 11.8 µM; 0.59% of 350,000 active; AID 588475;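 active = inhibition of the ligand-induced calcium signal above about 50% at the single tested concentration, limit read from the data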
cardiac RTF act = cardiac RTF calcium sensitization. AID 493008. IANBD-labeled TnC RTF fluorescence at EC20 calcium; 0% EC20 calcium, 100% full calcium. activation, % at 7.2 µM. P19429+P45379. 0.24% of 340,000 active;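 active = activation above the mean over all tested compounds plus 3 SD, cut at about 30% in these data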;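 note: rise in fluorescence read as greater calcium sensitivity of cardiac thin filaments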
Large screens that a line does not name were inactive.

O=C(NC(=S)NNC(=O)c1ccccc1O)c1ccc([N+](=O)[O-])cc1	CRFR2-BP ag 50
CCc1ccc(S(=O)(=O)Nc2cc(SCC(=O)O)c(O)c3ccccc23)cc1	none
Cc1cc(C)cc(NC(=O)c2nnn(Cc3cc(C)ccc3C)c2N)c1	CRFR2-BP ag 53.6
CCC1=NN(C(=O)c2ccc(Cl)cc2)C(O)(c2ccc(C)cc2)C1 (centres undefined)	none
O=C1CC(O)(C(F)(F)F)Oc2c1ccc1ccccc21 (centres undefined)	CRFR2-BP ag 62, CRFBP-R2 block 65
CCCCCCNC(=O)C(C#N)c1nc2ccccc2nc1N1CCCC1 (centres undefined)	CRFR2-BP ag 181.6, cardiac RTF act 38.1
O=C(O)c1ccc(NC(=S)NC(=O)c2ccc(-c3ccccc3)cc2)cc1	CRFBP-R2 block 78
O=C(Cc1ccccc1F)c1ccc(O)cc1O	none (no result: Cardiac RTF inh, cardiac RTF act)
CCOC(=O)c1ccc(NC(=O)CN2C(=O)CSC2=O)cc1	CRFBP-R2 block 102.2
Oc1cc(Nc2ccccc2)cc2cccnc12	none
O=C(N/N=C/c1coc2ccccc2c1=O)c1cccc([N+](=O)[O-])c1	none
Cc1cc(NC(=O)c2noc3c2CCCC3)nn1Cc1ccc(Cl)cc1	none
COc1ccc(N=Cc2c(O)c3ccccc3n2C(C)=O)cc1	CRFR2-BP ag 99
O=C(NCCCCCCNC(=O)N1CCCCCC1)N1CCCCCC1	CRFBP-R2 block 76
Cc1ccc(C(=O)NNC(=O)c2cccc(C)c2)cc1	none
CCOc1cc(/C=C/c2cccc[n+]2C)ccc1OCC(=O)Nc1ccc(C)cc1	none
O=C(CCCCn1c(=O)c2ccccc2n(Cc2ccc(F)cc2Cl)c1=O)NCc1ccco1	CRFBP-R2 block 75.0
Cc1c(C(=O)Nc2ccccc2)sc2ncn(CC(=O)N3CCCCC3)c(=O)c12	none
Cc1ccc(NC(=O)O/N=C/c2ccc(F)cc2)cc1	cardiac RTF act 37
Cc1ccc(S(=O)(=O)C(C#N)c2nc3ccccc3nc2N2CCCC2)cc1 (centres undefined)	CRFR2-BP ag 55.8
CN1C(=O)/C(=C2/C=CC=CN2C)OC1=S	none
COc1ccc(CNc2nc(NCc3ccc(OC)cc3)n(C(=O)c3ccncc3)n2)cc1	none
CCOC(=O)Oc1ccc2c(=O)c(Oc3cccc(C)c3)coc2c1	CRFBP-R2 block 52
CCOc1cc(/C=C/c2cccc[n+]2C)ccc1O	CRFR2-BP ag 59.3
Cc1cc(C)c2c(CC(=O)Nc3nccs3)coc2c1	CRFBP-R2 block 99
O=C(Nc1ncc([N+](=O)[O-])s1)c1cccc([N+](=O)[O-])c1	CRFR2-BP ag 66, CRFBP-R2 block 70
CCCCNC(=O)CSc1nc(N)c(C(=O)Nc2ccc(OC)cc2)s1	none
O=c1c2cc(O)c(O)cc2oc2cc(O)c(C3OC(CO)C(O)C(O)C3O)c(O)c12 (centres undefined)	LANA DNA inh 67.3
Cc1nn(-c2ccccc2)c(N2CCCC2)c1/C=N/Nc1ccc(S(=O)(=O)Nc2ccccc2)cc1[N+](=O)[O-]	none
CCCCCCCC(=O)NNC(=O)c1ccc(F)cc1	none
COc1ccc(CN2CC(=O)N(c3ccc(Cl)cc3)C2=S)cc1OC	none
COc1ccc(CNC(=O)C2(c3ccc(Cl)cc3)CC2)cc1	CRFBP-R2 block 61
O=C(NCc1ccco1)c1ccc(Cl)c(S(=O)(=O)Nc2ccccc2)c1	none
CCOc1ccc(C2C=C(c3ccccc3)Nc3nnnn32)cc1 (centres undefined)	none
CSc1ccc(S(=O)(=O)NCC(=O)OCC(=O)N(Cc2ccccc2)C(C)C)cc1[N+](=O)[O-]	CRFBP-R2 block 56
CC(C)Cc1cc(C(=O)Nc2cccnc2)no1	none
CC(C)NC(=S)NC(=O)c1ccc(Cl)cc1Cl	none
O=C(c1ccc([N+](=O)[O-])cc1)N(Cc1ccc(Cl)cc1)N1C(=O)CCCC1=O	CRFR2-BP ag 157
CCN1CCN(S(=O)(=O)c2ccc(C(=O)Nc3sc4c(c3C(N)=O)CCN(CC)C4)cc2)CC1	none
CCCCCn1nc(C)c(/C=N/NC(=O)c2ccoc2C)c1C	none
COc1ccc(CNC(=O)c2cccc(NC3=NC4CS(=O)(=O)CC4S3)c2)cc1 (centres undefined)	none
CC(NS(=O)(=O)c1ccc(Br)cc1)C(N)=O (centres undefined)	none
CC(=O)c1ccc(N2CCN(C(=O)CCS(=O)(=O)c3ccc4c(c3)CCN4C(C)=O)CC2)cc1	CRFBP-R2 block 80.5
Cc1cc(=O)oc(C)c1C(=O)Nc1ccc2ncccc2c1	CRFR2-BP ag 78.2, cardiac RTF act 74.2
CCOc1ccc(/C=C2\SC(=S)N(NS(=O)(=O)c3ccc(C)cc3)C2=O)cc1OC	CRFBP-R2 block 51
CCN(CC(=O)Nc1ccccc1C(F)(F)F)C(=O)c1ccc(-n2nc(C)c(CCC(=O)OC)c2C)cc1	cardiac RTF act 62.2
CCn1c(O)c(N=NC2=NC(=O)CS2)c2ccccc21	none
CCOC(=O)c1cc([N+](=O)[O-])sc1NC(=O)c1ccc(S(=O)(=O)N2CC3(C)CC2CC(C)(C)C3)cc1 (centres undefined)	CRFR2-BP ag 152.4
COc1ccc(N=Cc2sc(O)c3ccccc23)cc1	CRFR2-BP ag 271, cardiac RTF act 79
CCN(CC)c1ccc2cc(C(=O)NNC(=O)c3ccc(S(=O)(=O)N4CCCCC4)cc3)c(=O)oc2c1	CRFR2-BP ag 266
Cc1ccccc1OCCC(=O)Nc1cccc(S(=O)(=O)Nc2ccccc2Cl)c1	none
CN1CC(=O)N(CC(=O)N2CCC(Cc3ccccc3)CC2)C1=O	CRFBP-R2 block 100.0
COc1ccc(C(=O)Cn2cnc3ccccc3c2=O)c(OC)c1	CRFR2-BP ag 54.1
O=C(Nc1ccccc1N1CCOCC1)c1cccc(S(=O)(=O)N2CCOCC2)c1	none
CC(C)C(=O)c1cc2c(cc1NC(=O)c1ccccc1)OCCO2	cardiac RTF act 31.0
Cc1ccc(C(=O)NNC(=S)NC(=O)c2ccco2)cc1	CRFR2-BP ag 97
COc1ccc(NC(=S)N2CCC(C(O)(c3ccccc3)c3ccccc3)CC2)cc1	none
COc1cc(-c2noc(C)c2-c2ccc(N(C)C)nc2)cc(OC)c1OC	CRFR2-BP ag 53.2
